D1 antagonist – antagonists of human D1 dopamine receptor; HEK293 TREx D1 cells, calcium flux, dopamine EC80; active compounds read low; activity change, negative = inhibition, % at 10 µM; 360,000 compounds, 3.2% hits; AID 504652; in the data active = activity change below about -30%; note: % is set by controls: 0 for no effect and ±100 for the full control effect
Target sequence (P21728 whole entry, looked up): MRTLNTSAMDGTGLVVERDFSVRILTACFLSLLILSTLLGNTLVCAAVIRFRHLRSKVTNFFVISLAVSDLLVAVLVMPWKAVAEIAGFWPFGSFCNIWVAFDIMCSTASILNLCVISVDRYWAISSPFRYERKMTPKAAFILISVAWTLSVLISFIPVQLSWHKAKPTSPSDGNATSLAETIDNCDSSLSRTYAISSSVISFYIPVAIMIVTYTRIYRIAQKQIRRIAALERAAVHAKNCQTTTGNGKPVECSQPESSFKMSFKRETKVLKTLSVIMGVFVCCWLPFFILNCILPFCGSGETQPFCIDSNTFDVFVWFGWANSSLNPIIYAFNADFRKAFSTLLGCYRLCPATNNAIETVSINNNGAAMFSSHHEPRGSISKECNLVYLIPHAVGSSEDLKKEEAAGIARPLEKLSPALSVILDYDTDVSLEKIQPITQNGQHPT
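After overnight tetracycline induction at 30 C, force-coupled D1 HEK293 cells took up a no-wash calcium dye at room temperature. Compounds were added and monitored 180 s, and the response to EC80 dopamine was then recorded.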
D1 ag – human D1 receptor agonism; P21728; HEK293 T-REx D1 cells, calcium flux, agonist mode; activation, % at 2 µM; 360,000 compounds, 1% hits; in the data active = activation above about 30%; note: 0% is about no effect
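Inducible HEK293 T-REx D1 cells, force-coupled to calcium signalling, were plated at 4000 cells/well with tetracycline and held overnight at 30 C. After no-wash calcium dye loading, compound-evoked calcium rise over 180 s flagged agonists.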
D3 ag – D3 dopamine receptor (human) agonism. D3R DiscoveRx beta-arrestin cells, luminescence, 90 min. max activation, %. P35462. 410,000 compounds, 0.58% hits; in the data active = max activation above about 30%; note: 0% is about no effect
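Agonist-mode cell screen: cells plated at 1500/well and incubated overnight at 37 °C, then exposed to library compounds for 90 min at 37 °C. Detection reagent was added for 30–60 min at room temperature, and luminescence was read.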
D3 antag – blocks the human D3 dopamine receptor; D3R cells, DiscoveRx beta-arrestin luminescence, antagonist mode; active compounds read low; 360,000 compounds, 2.5% hits; max response, negative = inhibition, %; P35462; AID 652054; in the data active = max response below about -50%; inconclusive = no clear call, values can overlap the other calls; note: % is set by controls: 0 for no effect and ±100 for the full control effect
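Cells expressing the human receptor were seeded at 1500 cells/well, incubated overnight at 37 degrees C in 5% CO2, then exposed to library compounds with dopamine controls for 90 minutes at 37 degrees C before luminescent detection.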
D1 potentiator – human D1 dopamine receptor positive modulation; AID 504651; HEK293 TREx D1 cells, calcium flux, dopamine EC20 potentiation; potentiation, % at 10 µM; 360,000 compounds, 0.036% hits; in the data active = potentiation above about 30%; note: 0% is about no effect
An asterisk follows results filed as active; ? = inconclusive; · = no result shown. Hits are enriched below; roughly 6.1% of the tested compounds scored in any of these assays.

SMILES | D1 antagonist | D1 ag | D3 ag | D3 antag | D1 potentiator
Cc1ccc2c(c1)c1c3n2CCCNC3CCC1 (stereo unspecified) | -16.0 | 20.3 | 12.5 | -15.4 | -7.7
COc1ccccc1N1CCN(CCOc2c(OC)cccc2OC)CC1 | -21.0 | 3.0 | -8.3 | -68.0* | -10.2
CCN1C(=O)C2(c3ccccc31)c1c(oc3ccc(F)cc3c1=O)C(=O)N2CCCOC (stereo unspecified) | 2.1 | 0.2 | -8.4 | · | 0.5
CC(=O)Nc1cc(C(=O)NCc2ccccc2)ccc1Sc1ccc(C)cc1 | 9.4 | -1.1 | 2.4 | · | 0.4
Cc1ccccc1N1C(S)=C(C#N)C(=O)NC1c1cccs1 (stereo unspecified) | -5.4 | 0.3 | -2.0 | -72.7* | 1.5
CCOC(=O)c1ccc(N2C(=O)c3n[nH]c(-c4ccco4)c3C2c2ccc(OCC)cc2)cc1 (stereo unspecified) | 37.2 | 4.3 | 7.6 | · | 10.4
CN=C1N[C@H](c2ccccc2)N(c2ccccc2)S1 | 10.2 | 1.3 | · | · | -3.5
Cc1ccccc1CNC(=O)CN1C(=O)C2CCCCN2c2ccc(C(=O)N3CCCC3)cc21 (stereo unspecified) | 5.8 | -0.3 | -1.4 | · | -0.3
CN1CCN(Cc2cccc(Oc3ccccc3)c2)CC1 | 6.2 | 15.3 | -20.2 | -27.5 | -4.2
CCc1ccc(OCCOCC(O)CN2CCN(Cc3ccc(Cl)cc3)CC2)cc1 (stereo unspecified) | -35.9* | 39.7* | -5.2 | 3.0 | -4.5
O=C(NCc1cccc(Cl)c1)c1cc2c(s1)-c1ccccc1OC2 | -50.2* | 4.5 | -14.5 | · | -7.8
CC(O)(c1ccc(F)c(F)c1)c1nc(/C=C/c2ccc(C(F)(F)F)cc2)cs1 (stereo unspecified) | · | · | -7.0 | ? | ·
CCC(=O)N1CCc2cc(S(=O)(=O)NC(CC(C)C)C(=O)Nc3cc(C)ccc3OC)ccc21 (stereo unspecified) | 21.3 | 0.2 | -4.2 | · | 2.0
COc1ccc(Nc2ncnc3c2c(-c2ccccc2)cn3-c2ccc(C)c(Cl)c2)cc1OC | -21.8 | -2.9 | 4.9 | · | -1.1
CN(C)CCCn1c(SCC(=O)N2c3ccccc3Sc3ccccc32)nc2ccccc2c1=O | -14.8 | 37.8* | -0.7 | -3.7 | -2.6
O=C(NCCc1ccc(O)c(O)c1)C1COc2ccccc2O1 (stereo unspecified) | 1.3 | 6.5 | 92.1* | 12.6 | ·
O=C(CCN1CCc2ccccc2C1)Nc1ccc(F)cc1 | · | · | -3.8 | -66.2* | ·
Cc1cccc(-c2cc(N3CCCN(C)CC3)n3nccc3n2)c1 | · | · | -18.1 | ? | ·
Cc1ccc(NC2=NC3(CCCCC3)N=C(N)N2)c(C)c1 | -65.9* | -0.7 | -29.0 | -21.9 | -6.2
COc1ccccc1CNC(=O)CSc1ccc(-c2sc(-c3ccccc3)nc2C)nn1 | -29.1 | 5.5 | 13.1 | · | -6.5
CCN(CC)S(=O)(=O)c1ccc(NC(=S)NC(=O)CC(C)C)cc1 | -32.9* | 0.1 | -6.8 | -12.2 | -1.9
CN(C)c1ccc(CNC(=O)c2ccc3nc(Cc4ccccc4)oc3c2)cc1 | 22.6 | 4.8 | -6.2 | · | 3.4
COC(CNC(=O)c1ccc(N2CCc3ccccc32)c([N+](=O)[O-])c1)OC | -31.5* | 10.0 | -3.4 | -8.4 | -4.6
CCOc1ccccc1NC(=O)c1ccc(CN2CCc3ccccc3C2)cc1 | 2.5 | 2.2 | -29.3 | -70.2* | 4.3
O=C(CCn1cnc2onc(-c3ccc(F)cc3)c2c1=O)N1CCN(c2ccccc2F)CC1 | -2.1 | 3.6 | -1.6 | · | -2.3
SMILES | D1 antagonist | D1 ag | D3 ag | D3 antag | D1 potentiator
COc1ccc(CCNC(=O)CSc2nc3ncccc3[nH]2)c(OC)c1 | 22.5 | -0.3 | -1.8 | 6.3 | -2.0
CCOC(=O)c1sc(Nc2cccc(C)c2C)nc1C | 18.5 | 31.2* | · | · | 2.9
CC(NC(=O)CN1C(=O)NC2(CCc3ccccc32)C1=O)c1ccc2c(c1)OCCO2 (stereo unspecified) | -42.5* | -0.7 | 10.0 | 6.1 | -2.8
CN(C)c1ccc(-c2nc3ccccn3c2Nc2ccc3c(c2)OCCO3)cc1 | 7.4 | -0.9 | 8.7 | · | -0.9
CC(O)c1nc2ccccc2n1CCOc1ccccc1 (stereo unspecified) | -46.1* | 42.8* | -7.1 | ? | 0.9
Cc1ccc(C(=O)NCCN2CCC(n3c(=O)[nH]c4ccccc43)CC2)cc1 | · | · | -14.6 | -106.4* | ·
CCOC(=O)c1c(C)oc2nc(C)nc(NCCc3ccc(SC)cc3)c12 | -31.8* | 5.3 | 5.9 | · | -6.5
CCc1nn(CC(=O)N(C)Cc2ccccc2)c(=O)c2cc3sccc3n12 | 24.7 | -0.5 | -11.6 | · | 2.1
Cc1c(C(=O)Nc2ccc(Nc3ccccc3)cc2)cccc1[N+](=O)[O-] | 10.3 | 2.4 | -9.3 | 0.0 | -3.6
COc1ccc(NC(=O)CN(C)CC(=O)N(C)C2(C#N)CCC(C)CC2)cc1 (stereo unspecified) | -14.8 | -1.1 | -0.4 | -50.4* | -7.2
Cc1cc(-c2nn(-c3ccccc3F)cc2CN2CCCC(O)C2)c(C)s1 (stereo unspecified) | 11.9 | 2.1 | -6.8 | -13.3 | -1.9
CSc1nnc(N2C(=O)C(O)=C(C(=O)c3ccco3)C2c2ccccc2F)s1 (stereo unspecified) | -1.3 | 98.4* | -4.0 | 1.6 | 1.9
S=C(Nc1ccccc1)Nc1ccc(OCc2ccc(Cl)cc2Cl)cc1 | 2.9 | 1.5 | -0.7 | -3.6 | 0.8
COC(=O)c1ccc(NC(=O)CN2CCN(S(=O)(=O)c3cc(Cl)ccc3OC)CC2)cc1 | 2.0 | 38.0* | 10.0 | 3.2 | -5.9
Cc1ccc(C)c(CN2C(=O)c3ccccc3S(=O)c3ccc(C(=O)N(C)Cc4ccccc4)cc32)c1 (stereo unspecified) | -0.7 | 1.7 | -9.7 | · | 0.8
Cc1ccc(C2Nc3cc(C)c(C)cc3-n3c(-c4ccccc4)c4c(=O)n(C)c(=O)n(C)c4c32)o1 (stereo unspecified) | 20.4 | -1.0 | 7.2 | · | -1.8
CCOC(=O)C1(CCCc2ccccc2)CCN(CCCn2cccn2)CC1 | -8.3 | 36.5* | -0.7 | ? | -1.1
Cc1[nH]n(-c2ccccc2)c(=O)c1/C=N/NC(=O)c1ccc(O)cc1O | -5.8 | 0.7 | 5.2 | 13.3 | 8.8
CCC(C)NC(=O)C1=CC(c2ccc3c(c2)OCO3)=NS(=O)(=O)N1C (stereo unspecified) | -8.2 | 0.7 | 6.6 | · | -2.3
Cc1ccc(OC(=O)c2cc(-c3ccccc3)nc3ccc(C)cc23)cc1 | -6.1 | 0.8 | 3.8 | · | -2.2
COC(=O)C1=C(C)N(Cc2ccccc2)C(=O)N[C@H]1c1ccccc1 | -6.3 | 100.4* | 13.3 | -5.5 | -6.3
OCCCCNCc1ccc(OCc2ccc(Cl)cc2Cl)cc1 | -26.7 | 61.0* | -6.1 | -26.4 | -9.4
COc1cc(OC)cc(-c2sc3ccc(OC)cc3c2C#CCO)c1 | · | · | 39.7* | 2.5 | ·
Fc1ccccc1CNC(=S)Nc1cccc(C(F)(F)F)c1 | -43.6* | 24.7 | -13.2 | -7.8 | -19.4

From PubChem
